In PubChem BioAssay (EPA / NIEHS):
Several values for one entry are separate records, joined by “and”; a condition that tells them apart may be missing. Equal values may be shown once. A structure can be active in one record and inactive in another. Activity calls are given as the source filed them. The calls were made as follows: active = hit-call score of the fitted dose curve at least 0.9, where 1 is the maximum; inactive = score below 0.9.

Columns and labels:
[1] = ATG_GLI_CIS: Attagene CIS-FACTORIAL HepG2 Assay for human Zinc Finger Protein GLI1 (AID 2282945); details: HepG2, Attagene cis-factorial reporter mRNA, GLI element; actives raise or lower the signal
Outline: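 HepG2 cells transiently transfected with cis-promoter multiplexed reporter units report endogenous transcription factor activity. After 24 h chemical exposure, reporter mRNA was quantified by RT-PCR, 6-FAM labelling, HpaI digestion and capillary electrophoresis, with bidirectional fitting against DMSO.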

[2] = molecular target: Bile acid receptor (Homo sapiens) (UniProt Q96RI1); assay: ATG_IR1_CIS: Attagene CIS-FACTORIAL HepG2 Assay for human Nuclear Receptor Subfamily 1 Group H Member 4 (NR1H4), IR1 submotif (AID 2282946); details: IR1 reporter transcription, actives raise or lower the signal
Outline: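 Transient MRTU transfection, HepG2; 24 h dosing; RNA → RT-PCR → 6-FAM primer extension → HpaI digest → capillary electrophoresis fluorescence. Gain/loss of signal fitted relative to DMSO.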

[3] = ATG_GRE_CIS: Attagene CIS-FACTORIAL HepG2 Assay for human Glucocorticoid Response Elements (GRE) (AID 2282947); details: HepG2 GRE cis-reporter, Attagene multiplex mRNA; actives raise or lower the signal
Outline: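 Following 24 h chemical exposure of transiently transfected HepG2 cells, total RNA was reverse-transcribed and reporter cDNA amplified, fluorescently labelled and sized by capillary electrophoresis. Signal gain or loss was fitted relative to DMSO vehicle.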

[4] = ATG_ISRE_CIS: Attagene CIS-FACTORIAL HepG2 Assay for human Interferon Regulatory Factor 1 (IRF1) binding to an Interferon-Stimulated Response Element (ISRE) (AID 2282948); details: HepG2 ISRE cis-reporter (Attagene), mRNA transcription readout; actives raise or lower the signal
Outline: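 Cell-based cis-reporter assay; HepG2; 24 h exposure; reporter mRNA by RT-PCR plus capillary electrophoresis fluorescence; activity in either direction scored relative to DMSO.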

[5] = ATG_M_32_CIS: Attagene CIS-FACTORIAL HepG2 Assay for M32 Transcription Factor (Internal Marker) (AID 2282949); details: HepG2 Attagene cis-factorial M32 reporter, mRNA; actives raise or lower the signal;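 also: background control marker of the multiplexed CIS panel rather than a real target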
Outline: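 HepG2 cells transiently transfected with multiplexed cis-regulated reporter units, dosed 24 h. Reporter mRNA quantified by RT-PCR, 6-FAM labelling, HpaI digestion and capillary electrophoresis; bidirectional fit vs DMSO.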

[6] = ATG_M_06_CIS: Attagene CIS-FACTORIAL HepG2 Assay for M06 Transcription Factor (Internal Marker) (AID 2282950); details: HepG2 Attagene CIS-FACTORIAL M06 internal marker reporter; actives raise or lower the signal
Outline: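 Cells (HepG2, transiently carrying cis-driven reporter units) receive chemical for 24 h before RNA isolation. Reporter cDNA is PCR-amplified, FAM-labelled by primer extension, HpaI-digested and sized on a capillary analyser.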

[7] = molecular target: Hypoxia-inducible factor 1-alpha (Homo sapiens) (UniProt Q16665); assay: ATG_HIF1a_CIS: Attagene CIS-FACTORIAL HepG2 Assay for human Hypoxia Inducible Factor 1 (HIF1A) (AID 2282951); details: HepG2 Attagene cis-factorial HIF1a reporter transcription; actives raise or lower the signal
Outline: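 Activity is fitted in both directions relative to DMSO. Reporter transcripts are read by RT-PCR, fluorescent primer extension and capillary electrophoresis after 24 h chemical treatment. The cells are HepG2 carrying transiently transfected cis-element-driven reporter units responding to endogenous factors.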

[8] = molecular target: Heat shock factor protein 1 (Homo sapiens) (UniProt Q00613); assay: ATG_HSE_CIS: Attagene CIS-FACTORIAL HepG2 Assay for human Heat Shock Transcription Factor 1 (HSE) (AID 2282953); details: HepG2 HSE cis-reporter, Attagene RNA transcription; actives raise or lower the signal
Outline: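 Liver-derived HepG2 cells carry transiently introduced multiple reporter units governed by cis promoters. Reporter RNA measured 24 h post-dose through reverse transcription, PCR amplification, fluorescent labelling and capillary electrophoresis, normalised to DMSO.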

[9] = ATG_MRE_CIS: Attagene CIS-FACTORIAL HepG2 Assay for human Metal Responsive Element (MRE) (AID 2282954); details: HepG2 MRE cis-reporter transcription, Attagene multiplex; actives raise or lower the signal
Outline: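 Step one: transfect HepG2 with cis-regulated reporter units. Step two: dose 24 h. Step three: isolate RNA, RT-PCR, 6-FAM label, HpaI digest, capillary electrophoresis. Fit bidirectionally to DMSO.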

[10] = molecular target: Paired box protein Pax-6 (Homo sapiens) (UniProt P26367); assay: ATG_Pax6_CIS: Attagene CIS-FACTORIAL HepG2 Assay for human Paired Box 6 (PAX6) (AID 2282956); details: HepG2 CIS-FACTORIAL PAX6 reporter transcription, RNA readout; actives raise or lower the signal
Outline: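 Multiplexed cis-reporter HepG2 system; 24 h treatment; reporter mRNA read by RT-PCR/CE fluorescence; bidirectional fit vs DMSO.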

[11] = ATG_PXRE_CIS: Attagene CIS-FACTORIAL HepG2 Assay for human Pregnane X Receptor Element (PXRE) (AID 2282957); details: HepG2 Attagene CIS-FACTORIAL PXRE reporter, mRNA; actives raise or lower the signal
Outline: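 Transiently transfected HepG2 cells were dosed and incubated for 24 h. RNA was then isolated, DNase-treated, reverse-transcribed and reporter sequences amplified. Labeled, HpaI-digested fragments were quantified by capillary electrophoresis against DMSO.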

[12] = ATG_PPRE_CIS: Attagene CIS-FACTORIAL HepG2 Assay for human Peroxisome Proliferator-activated Response Element (PPRE) (AID 2282958); details: HepG2 PPRE cis-element reporter, Attagene transcription factor profiling; actives raise or lower the signal
Outline: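 Endogenous PPRE-driven transcription is measured in HepG2 cells carrying transfected multi-reporter constructs. Reporter transcripts are quantified by RT-PCR, HpaI digestion and capillary electrophoresis 24 h after dosing. DMSO baseline, bidirectional fit.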

[13] = ATG_Sox_CIS: Attagene CIS-FACTORIAL HepG2 Assay for human SRY-box transcription factor (SOX) (AID 2282960); details: HepG2 Attagene cis-factorial SOX reporter, mRNA; actives raise or lower the signal
Outline: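 Reporter transcripts, measured by RT-PCR and capillary electrophoresis of labelled fragments, report endogenous SOX transcription factor activity. Transiently transfected human HepG2 cells receive chemical for 24 h; changes in either direction are fitted relative to DMSO.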

[14] = molecular target: Transcription factor Sp1 (Homo sapiens) (UniProt P08047); assay: ATG_Sp1_CIS: Attagene CIS-FACTORIAL HepG2 Assay for human Specificity Protein 1 (Sp1) (AID 2282961); details: HepG2 Sp1 cis-reporter transcription, actives raise or lower the signal
Outline: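 Read-out is reporter transcript level, measured by RT-PCR and fluorescent capillary electrophoresis after 24 h chemical treatment. System: transiently transfected HepG2 cells reporting endogenous transcription factor activity; gain or loss fitted against DMSO baseline.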

[15] = molecular target: Signal transducer and activator of transcription 3 (Homo sapiens) (UniProt P40763); assay: ATG_STAT3_CIS: Attagene CIS-FACTORIAL HepG2 Assay for human Signal Transducer and Activator of Transcription 3 (STAT3) (AID 2282963); details: HepG2, Attagene cis-factorial STAT3 reporter transcription; actives raise or lower the signal
Outline: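 Transcript-level reporter assay. HepG2 transient MRTU transfection, 24 h exposure, fluorescence detection after RT-PCR and CE; DMSO baseline.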

[16] = ATG_TA_CIS: Attagene CIS-FACTORIAL HepG2 Assay for human TA Basal Promoter (AID 2282964); details: HepG2 Attagene CIS-factorial TA basal promoter reporter; actives raise or lower the signal
Outline: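 Background internal-marker endpoint from a 52-component HepG2 cis-reporter panel. Cells treated 24 h; reporter transcripts quantified via RT-PCR and CE fluorescence against DMSO baseline.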

[17] = ATG_PBREM_CIS: Attagene CIS-FACTORIAL HepG2 Assay for human Phenobarbital-responsive Enhancer Module (PBREM) (AID 2282955); details: HepG2 PBREM cis-reporter, Attagene multiplexed transcription; actives raise or lower the signal
Outline: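 Endogenous transcription factor activity was read from reporter transcripts in transiently transfected human HepG2 liver cells after 24 h dosing. RT-PCR products were fluorescently labelled, HpaI-cut and sized by capillary electrophoresis; activity fitted bidirectionally against DMSO baseline.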

[18] = molecular target: Hepatocyte nuclear factor 6 (Homo sapiens) (UniProt Q9UBC0); assay: ATG_HNF6_CIS: Attagene CIS-FACTORIAL HepG2 Assay for human Hepatocyte Nuclear Factor 6 (HNF6) (AID 2282952); details: HepG2 Attagene cis-factorial HNF6 reporter transcription; actives raise or lower the signal
Outline: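 Reporter mRNA induction or loss in HepG2 after 24 h exposure; transient cis-MRTU transfection; fragments quantified by capillary electrophoresis; bidirectional analysis, DMSO as negative control.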

[19] = ATG_SREBP_CIS: Attagene CIS-FACTORIAL HepG2 Assay for human Sterol Regulatory Element Binding (SREBP) (AID 2282962); details: HepG2 Attagene cis-factorial SREBP reporter, mRNA; actives raise or lower the signal
Outline: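 mRNA induction of transfected cis-promoter reporters in HepG2 cells, 24 h post-dose. Detection: RT-PCR with 6-FAM-labelled products, HpaI digest, capillary electrophoresis. DMSO served as negative control and baseline.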

[20] = ATG_RORE_CIS: Attagene CIS-FACTORIAL HepG2 Assay for human RAR-related Orphan Receptor Element (RORE) (AID 2282959); details: HepG2 Attagene cis-factorial RORE reporter, mRNA; actives raise or lower the signal
Outline: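 RORE reporter transcripts reflecting endogenous factor activity were read after 24 h compound exposure of transfected HepG2 cells, using reverse transcription, PCR, fluorescent labelling and capillary electrophoresis sizing. Gain or loss fitted against DMSO.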

Measured: AC50

Hepatocyte nuclear factor 6 (Homo sapiens), sequence (Q9UBC0 whole entry, looked up, the tested form may be a part): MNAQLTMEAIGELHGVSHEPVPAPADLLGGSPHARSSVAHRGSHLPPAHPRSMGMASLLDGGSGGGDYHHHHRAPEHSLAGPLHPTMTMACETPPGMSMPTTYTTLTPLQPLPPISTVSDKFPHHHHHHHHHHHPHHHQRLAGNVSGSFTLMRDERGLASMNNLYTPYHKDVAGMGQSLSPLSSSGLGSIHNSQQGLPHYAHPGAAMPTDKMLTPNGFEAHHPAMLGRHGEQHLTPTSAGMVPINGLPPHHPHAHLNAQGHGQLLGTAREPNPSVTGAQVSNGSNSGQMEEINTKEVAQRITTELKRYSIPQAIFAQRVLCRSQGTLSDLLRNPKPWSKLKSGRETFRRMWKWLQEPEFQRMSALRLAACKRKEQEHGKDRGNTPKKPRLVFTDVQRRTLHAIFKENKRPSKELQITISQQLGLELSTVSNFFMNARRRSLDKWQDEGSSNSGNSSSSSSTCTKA
Hypoxia-inducible factor 1-alpha (Homo sapiens), sequence (Q16665 whole entry, looked up): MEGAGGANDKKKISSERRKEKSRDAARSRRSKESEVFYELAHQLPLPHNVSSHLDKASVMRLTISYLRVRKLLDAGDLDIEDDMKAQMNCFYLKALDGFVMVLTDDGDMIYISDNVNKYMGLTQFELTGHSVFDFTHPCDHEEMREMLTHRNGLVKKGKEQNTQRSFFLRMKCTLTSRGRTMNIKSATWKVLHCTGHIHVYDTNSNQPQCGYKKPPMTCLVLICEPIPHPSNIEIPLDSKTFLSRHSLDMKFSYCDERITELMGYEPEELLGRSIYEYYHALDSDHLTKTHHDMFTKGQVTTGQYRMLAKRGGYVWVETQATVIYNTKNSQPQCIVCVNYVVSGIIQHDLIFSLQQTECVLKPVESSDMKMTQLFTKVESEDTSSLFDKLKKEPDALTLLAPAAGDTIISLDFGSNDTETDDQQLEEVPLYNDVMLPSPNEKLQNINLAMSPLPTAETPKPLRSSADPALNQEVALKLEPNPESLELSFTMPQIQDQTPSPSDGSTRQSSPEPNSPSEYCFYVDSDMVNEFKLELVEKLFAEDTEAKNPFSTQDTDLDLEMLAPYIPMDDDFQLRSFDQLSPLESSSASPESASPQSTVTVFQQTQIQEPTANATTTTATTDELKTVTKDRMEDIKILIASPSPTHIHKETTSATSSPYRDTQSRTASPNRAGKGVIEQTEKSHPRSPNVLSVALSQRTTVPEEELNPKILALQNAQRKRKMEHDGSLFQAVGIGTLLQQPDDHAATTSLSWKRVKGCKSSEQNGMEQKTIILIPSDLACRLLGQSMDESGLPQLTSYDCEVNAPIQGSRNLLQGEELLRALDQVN
Signal transducer and activator of transcription 3 (Homo sapiens), sequence (P40763 whole entry, looked up): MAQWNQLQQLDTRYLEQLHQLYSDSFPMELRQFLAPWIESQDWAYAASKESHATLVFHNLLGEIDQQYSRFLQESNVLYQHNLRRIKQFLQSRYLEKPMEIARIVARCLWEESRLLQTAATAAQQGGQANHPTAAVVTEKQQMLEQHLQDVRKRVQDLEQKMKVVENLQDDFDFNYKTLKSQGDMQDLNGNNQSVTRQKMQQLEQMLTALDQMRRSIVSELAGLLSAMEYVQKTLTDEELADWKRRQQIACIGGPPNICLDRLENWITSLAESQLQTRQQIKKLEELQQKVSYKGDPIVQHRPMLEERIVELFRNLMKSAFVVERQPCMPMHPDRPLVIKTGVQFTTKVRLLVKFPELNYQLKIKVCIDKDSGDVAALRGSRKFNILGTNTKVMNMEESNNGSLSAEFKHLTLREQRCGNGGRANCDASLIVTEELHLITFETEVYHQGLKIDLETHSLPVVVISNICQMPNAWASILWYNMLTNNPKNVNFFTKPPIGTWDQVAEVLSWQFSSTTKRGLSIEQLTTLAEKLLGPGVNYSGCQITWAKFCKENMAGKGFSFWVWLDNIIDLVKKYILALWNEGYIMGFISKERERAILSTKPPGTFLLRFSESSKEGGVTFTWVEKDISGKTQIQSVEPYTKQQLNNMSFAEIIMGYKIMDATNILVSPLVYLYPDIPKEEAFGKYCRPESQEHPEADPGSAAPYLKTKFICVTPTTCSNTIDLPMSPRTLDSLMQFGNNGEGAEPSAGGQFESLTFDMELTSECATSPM
Paired box protein Pax-6 (Homo sapiens), sequence (P26367 whole entry, looked up): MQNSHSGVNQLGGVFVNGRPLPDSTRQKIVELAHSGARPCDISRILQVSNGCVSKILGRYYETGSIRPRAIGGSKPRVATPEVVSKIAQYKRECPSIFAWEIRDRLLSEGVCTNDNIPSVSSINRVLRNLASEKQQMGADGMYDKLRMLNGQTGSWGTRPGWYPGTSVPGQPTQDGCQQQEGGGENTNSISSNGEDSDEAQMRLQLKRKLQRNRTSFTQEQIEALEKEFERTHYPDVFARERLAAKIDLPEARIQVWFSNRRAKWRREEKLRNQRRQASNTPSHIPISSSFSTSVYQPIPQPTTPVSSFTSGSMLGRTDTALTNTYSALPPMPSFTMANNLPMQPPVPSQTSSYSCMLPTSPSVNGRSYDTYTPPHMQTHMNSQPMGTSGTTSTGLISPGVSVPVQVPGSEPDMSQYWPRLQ
Bile acid receptor (Homo sapiens), sequence (Q96RI1 whole entry, looked up): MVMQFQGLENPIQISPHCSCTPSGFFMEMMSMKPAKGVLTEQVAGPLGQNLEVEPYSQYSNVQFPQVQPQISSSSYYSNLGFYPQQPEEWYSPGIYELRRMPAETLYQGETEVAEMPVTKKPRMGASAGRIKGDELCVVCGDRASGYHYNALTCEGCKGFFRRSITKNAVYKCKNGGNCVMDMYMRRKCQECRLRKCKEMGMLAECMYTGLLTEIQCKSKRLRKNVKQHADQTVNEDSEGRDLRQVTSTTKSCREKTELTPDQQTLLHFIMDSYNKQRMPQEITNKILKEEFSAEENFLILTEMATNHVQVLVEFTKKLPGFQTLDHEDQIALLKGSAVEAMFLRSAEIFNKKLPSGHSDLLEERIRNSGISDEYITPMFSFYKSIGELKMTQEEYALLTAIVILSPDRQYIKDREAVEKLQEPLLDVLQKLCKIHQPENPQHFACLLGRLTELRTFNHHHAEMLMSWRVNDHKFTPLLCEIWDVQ
Transcription factor Sp1 (Homo sapiens), sequence (P08047 whole entry, looked up): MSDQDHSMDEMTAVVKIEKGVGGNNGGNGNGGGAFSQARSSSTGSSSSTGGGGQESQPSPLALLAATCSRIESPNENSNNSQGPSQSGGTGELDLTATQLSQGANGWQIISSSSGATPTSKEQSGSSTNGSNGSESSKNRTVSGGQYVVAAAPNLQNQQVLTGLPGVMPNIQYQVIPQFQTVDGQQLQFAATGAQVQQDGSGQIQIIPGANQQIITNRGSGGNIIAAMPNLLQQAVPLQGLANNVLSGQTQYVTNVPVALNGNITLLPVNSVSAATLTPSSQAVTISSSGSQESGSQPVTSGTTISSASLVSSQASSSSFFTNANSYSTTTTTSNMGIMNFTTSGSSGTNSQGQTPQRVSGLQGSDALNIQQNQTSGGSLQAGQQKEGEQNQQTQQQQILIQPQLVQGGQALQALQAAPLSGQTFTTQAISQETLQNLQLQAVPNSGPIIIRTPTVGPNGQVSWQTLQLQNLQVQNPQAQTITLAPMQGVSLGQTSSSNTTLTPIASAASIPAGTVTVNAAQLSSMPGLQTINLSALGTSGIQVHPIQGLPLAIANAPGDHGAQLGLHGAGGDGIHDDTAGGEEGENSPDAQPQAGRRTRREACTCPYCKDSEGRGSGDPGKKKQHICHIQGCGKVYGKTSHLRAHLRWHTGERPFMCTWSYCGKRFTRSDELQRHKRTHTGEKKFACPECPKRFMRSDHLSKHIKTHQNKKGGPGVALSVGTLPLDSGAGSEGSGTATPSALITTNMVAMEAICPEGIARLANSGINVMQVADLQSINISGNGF
Heat shock factor protein 1 (Homo sapiens), sequence (Q00613 whole entry, looked up): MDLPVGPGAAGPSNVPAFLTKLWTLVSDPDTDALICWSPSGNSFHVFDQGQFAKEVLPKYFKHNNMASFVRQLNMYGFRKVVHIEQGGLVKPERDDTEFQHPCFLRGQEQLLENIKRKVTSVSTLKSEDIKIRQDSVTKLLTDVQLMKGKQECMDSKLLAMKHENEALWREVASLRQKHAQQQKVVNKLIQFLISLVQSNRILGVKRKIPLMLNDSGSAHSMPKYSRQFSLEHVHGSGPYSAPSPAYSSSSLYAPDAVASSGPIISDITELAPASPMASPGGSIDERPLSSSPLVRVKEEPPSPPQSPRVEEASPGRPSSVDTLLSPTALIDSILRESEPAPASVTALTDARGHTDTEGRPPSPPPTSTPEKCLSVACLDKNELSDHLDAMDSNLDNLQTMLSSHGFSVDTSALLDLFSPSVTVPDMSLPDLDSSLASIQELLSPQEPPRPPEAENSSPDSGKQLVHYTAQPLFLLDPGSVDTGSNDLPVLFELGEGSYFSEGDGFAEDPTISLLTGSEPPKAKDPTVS

Oc1cc(Cl)ccc1Oc1ccc(Cl)cc1Cl
active: [3] 11.1 µM | [4] 13.5 µM [middle of 4 runs] | [8] 17.4 µM and 9.05 µM | [9] 15.3 µM [middle of 6 runs] | [10] 13.9 µM and 8.6 µM | [11] 2.98 µM [middle of 7 runs] | [13] 11.1 µM and 10.3 µM | [16] 17.4 µM
inactive: [1] | [2] | [3] | [4] | [5] | [6] | [7] | [8] | [9] | [10] | [11] | [12] | [13] | [14] | [15] | [16]

CC(C)N(C(=O)COc1nnc(C(F)(F)F)s1)c1ccc(F)cc1
active: [17] 11.5 µM | [11] 7.54 µM
not listed: [6] | [18] | [19] | [20]
inactive: all other assays above

O=S1OCC2C(CO1)C1(Cl)C(Cl)=C(Cl)C2(Cl)C1(Cl)Cl (stereo not drawn)
active: [11] 1.47 µM
not listed: [6] | [12] | [17] | [20]
inactive: all other assays above

CCC(C)(NC(=O)c1cc(Cl)c(C)c(Cl)c1)C(=O)CCl (stereo not drawn)
active: [11] 1.58 µM
not listed: [6] | [17] | [18] | [20]
inactive: all other assays above

CCS(=O)(=O)c1cccnc1S(=O)(=O)NC(=O)Nc1nc(OC)cc(OC)n1
inactive: [1] | [2] | [3] | [4] | [5] | [7] | [8] | [9] | [10] | [11] | [12] | [13] | [14] | [15] | [16]
active: [11] 60.5 µM

COC(=O)c1ccccc1S(=O)(=O)NC(=O)N(C)c1nc(C)nc(OC)n1
active: [11] 64.7 µM
not listed: [6] | [17] | [18] | [19] | [20]
inactive: all other assays above

COC(=O)c1ccccc1CS(=O)(=O)NC(=O)Nc1nc(OC)cc(OC)n1
inactive: [1] | [2] | [3] | [4] | [5] | [7] | [8] | [9] | [10] | [11] | [12] | [20] | [13] | [14] | [15] | [16]
active: [11] 33.9 µM

ClC1C(Cl)C(Cl)C(Cl)C(Cl)C1Cl (stereo not drawn)
active: [4] 161 µM and 58.2 µM | [9] 17.1 µM and 100 µM and 33.7 µM | [11] 2.93 µM [middle of 4 runs] | [14] 100 µM and 70.3 µM
inactive: [1] | [2] | [4] | [5] | [7] | [8] | [9] | [10] | [12] | [13] | [14] | [15] | [16]

CCC(C)(C)C(=O)OC1=C(c2ccc(Cl)cc2Cl)C(=O)OC12CCCCC2
not listed: [6] | [19] | [20]
inactive: all other assays above

CC1(c2ccc(Oc3ccccc3)cc2)OC(=O)N(Nc2ccccc2)C1=O (stereo not drawn)
active: [11] 2.24 µM | [12] 1.21 µM
not listed: [6] | [17] | [19]
inactive: all other assays above

CCOc1nc(NC)nc(NC(=O)NS(=O)(=O)c2ccccc2C(=O)OC)n1
not listed: [6] | [18] | [20]
inactive: all other assays above

CCCN(CCOc1c(Cl)cc(Cl)cc1Cl)C(=O)n1ccnc1
inactive: [1] | [2] | [3] | [4] | [5] | [7] | [8] | [9] | [17] | [10] | [12] | [13] | [14] | [15] | [16]
active: [8] 2.61 µM | [9] 18.6 µM | [17] 2.92 µM | [11] 828 nM and 60.9 µM | [14] 4.43 µM
